Assay results from PubChem BioAssay (NCI).
Compounds without any hit were thinned out: in the full panel of roughly 83,000, 20% have a hit.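 Cell lines were cultured in 96-well plates, exposed to a single compound concentration, and assessed for percent growth 48 hours later.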 Values without a mark were called inactive. Active and inactive are the calls of the source. The calls were made as follows: active = growth percent below 10; inactive = the rest.

What was measured:
Assay in all cases: NCI-60 one-dose screen, 48 h (100 = growth as untreated, 0 = no growth, -100 = all killed)
Conditions in all cases: 10 µM unless noted
[1] = tested on: DU-145 prostate
[2] = tested on: K-562 leukemia
[3] = tested on: MALME-3M melanoma
[4] = tested on: MDA-MB-231 breast
[5] = tested on: RXF 393 renal
[6] = tested on: SF-268 CNS
[7] = tested on: SF-295 CNS
[8] = tested on: SF-539 CNS
[9] = tested on: UACC-257 melanoma
[10] = tested on: M14 melanoma

## CN(C)c1ccc(-c2c(C#N)c(N)nn2C(=O)c2ccc(NC(=O)c3ccccn3)cc2)cc1
[1]
  growth: 102%
[2]
  growth: 66.9%
[3]
  growth: 110%
[4]
  growth: 108%
[5]
  growth: 117%
[6]
  growth: 94.1%
[7]
  growth: 99%
[8]
  growth: 92%
[9]
  growth: 112%
[10]
  growth: 84.1%

## COC(=O)[C@@H](CCCCNC(=O)[C@]12CCC(C)(C)C[C@@H]1C1=CC[C@@H]3[C@@]4(C)C/C(=C/c5ccco5)C(=O)C(C)(C)[C@@H]4CC[C@@]3(C)[C@]1(C)CC2)NC(=O)[C@]12CCC(C)(C)C[C@@H]1C1=CC[C@@H]3[C@@]4(C)C/C(=C/c5ccco5)C(=O)C(C)(C)[C@@H]4CC[C@@]3(C)[C@]1(C)CC2
[1]
  growth: 115%
[2]
  growth: 95.8%
[3]
  growth: 102%
[4]
  growth: 92.4%
[5]
  growth: 119%
[6]
  growth: 104%
[7]
  growth: 101%
[8]
  growth: 97.1%
[9]
  growth: 100%
[10]
  growth: 107%

## O=C(/C=C/c1cccc(Cl)c1)c1cccc(OCCCOc2cccc(C(=O)/C=C/c3cccc(Cl)c3)c2)c1
[1]
  growth: 108%
[2]
  growth: 86.9%
[3]
  growth: 116%
[4]
  growth: 94.9%
[5]
  growth: 104%
[6]
  growth: 98.8%
[7]
  growth: 95.1%
[8]
  growth: 106%
[9]
  growth: 102%
[10]
  growth: 89.9%

## NNc1nc(-c2cccnc2)nc2c1sc(=S)n2-c1ccccc1
[1]
  growth: 106%
[2]
  growth: 75.5%
[3]
  growth: 100%
[4]
  growth: 105%
[5]
  growth: 114%
[6]
  growth: 89.6%
[7]
  growth: 98.1%
[8]
  growth: 95.6%
[9]
  growth: 92.3%
[10]
  growth: 99.9%

## CCSc1oc(-c2ccccc2)nc1[P+](c1ccccc1)(c1ccccc1)c1ccccc1
[1]
  growth: 11.1%
[2]
  growth: 7.15% (active)
[3]
  growth: -25% (active)
[4]
  growth: -12.8% (active)
[5]
  growth: 0.296% (active)
[6]
  growth: 14.1%
[7]
  growth: -4.41% (active)
[8]
  growth: 14.6%
[9]
  growth: 7.79% (active)
[10]
  growth: 7.57% (active)

## CCOC(=O)C#Cc1c(C(=O)OCC)nnn1Cc1ccc([N+](=O)[O-])cc1
[1]
  growth: 10.4%
[2]
  growth: 4.56% (active)
[3]
  growth: 53.8%
[4]
  growth: 83.1%
[5]
  growth: -58.4% (active)
[6]
  growth: 87.4%
[7]
  growth: 99.8%
[8]
  growth: 47.3%
[9]
  growth: 42%
[10]
  growth: 43.8%

## Clc1cccc(Nc2ncnc3ccc(-c4cnc5[nH]ccc5c4)cc23)c1
[1]
  growth: 54%
[2]
  growth: 62.1%
[3]
  growth: 82.9%
[4]
  growth: 75%
[5]
  growth: 73.7%
[6]
  growth: 66.2%
[7]
  growth: 86.8%
[8]
  growth: 84%
[9]
  growth: 75%
[10]
  growth: 88.7%

## N#CSCC1CC(O)(c2ccccc2)CC(c2ccc(F)cc2)O1 (stereo not given)
[1]
  growth: -27.8% (active)
[2]
  growth: 20.7%
[3]
  growth: 29.1%
[4]
  growth: -1.42% (active)
[5]
  growth: -35.3% (active)
[6]
  growth: -26.3% (active)
[7]
  growth: -17.2% (active)
[8]
  growth: 21%
[9]
  growth: 69.1%
[10]
  growth: -35.6% (active)

## O=S(=O)(Nc1ccc(F)cc1F)c1ccc(-c2cnc(C3CC3)o2)cc1
[1]
  growth: 40.7%
[2]
  growth: 18.2%
[3]
  growth: 34.8%
[4]
  growth: 53%
[5]
  growth: -1.92% (active)
[6]
  growth: 44.6%
[7]
  growth: 30.7%
[8]
  growth: 1.19% (active)
[9]
  growth: 64%
[10]
  growth: 4.25% (active)

## Nc1ncnc2c1N=C(c1ccc(Br)cc1)CC(c1cccc(Nc3ccnc4cc(C(F)(F)F)ccc34)c1)N2 (stereo not given)
[1]
  growth: 85.6%
[2]
  growth: 23%
[3]
  growth: 76.8%
[4]
  growth: 55.9%
[5]
  growth: 38.5%
[6]
  growth: 55.5%
[7]
  growth: 52.2%
[8]
  growth: 70.8%
[9]
  growth: 66.6%
[10]
  growth: 60.1%

## CC(=O)N1N=C(c2ccc(Nc3nc(Nc4ccccc4)nc(Nc4ccccc4)n3)cc2)CC1c1cccc([N+](=O)[O-])c1 (stereo not given)
[1]
  growth: 102%
[2]
  growth: 80.8%
[3]
  growth: 136%
[4]
  growth: 73.7%
[5]
  growth: -0.925% (active)
[6]
  growth: 109%
[7]
  growth: 104%
[8]
  growth: 89.8%
[9]
  growth: 92.3%
[10]
  growth: 94.8%

## Clc1ccc2c(c1)C(c1c[nH]c3ccccc13)(c1c[nH]c3ccccc13)CCO2
[1]
  growth: 88%
[2]
  growth: 73.1%
[3]
  growth: 106%
[4]
  growth: 55.5%
[5]
  growth: 95.6%
[6]
  growth: 71.5%
[7]
  growth: 70%
[8]
  growth: 95.4%
[9]
  growth: 38.1%
[10]
  growth: 69%

## COc1ccc(C(=O)Nc2cccc(-c3cc(=O)c4c(OC)c(OC)c(OC)cc4o3)c2)cc1
[1]
  growth: 56.5%
[2]
  growth: 20.6%
[3]
  growth: 53.4%
[4]
  growth: 57.2%
[5]
  growth: 53.6%
[6]
  growth: 58.4%
[7]
  growth: 59.6%
[8]
  growth: 66.3%
[9]
  growth: 105%
[10]
  growth: 68%

## Cc1ccc2c(c1)=C/C(=C\c1cc(-c3ccccc3)oc1O)C(=O)N=2
[1]
  growth: 104%
[2]
  growth: 91.7%
[3]
  growth: 110%
[4]
  growth: 116%
[5]
  growth: 106%
[6]
  growth: 91.6%
[7]
  growth: 93.1%
[8]
  growth: 101%
[9]
  growth: 109%
[10]
  growth: 90.6%

## Cc1c(O)cc(-c2cnc(Nc3ccccc3)s2)c(O)c1C
[1]
  growth: 105%
[2]
  growth: 87.2%
[3]
  growth: 107%
[4]
  growth: 99.2%
[5]
  growth: 99.5%
[6]
  growth: 105%
[7]
  growth: 98.9%
[8]
  growth: 95%
[9]
  growth: 106%
[10]
  growth: 93.6%

## C#CCNC(=O)[C@H](CC)[C@H]1CC[C@H](C)[C@H]([C@@H](C)[C@H](O)[C@H](C)C(=O)[C@H](CC)C2O[C@]3(C=CC(=O)[C@]4(CC[C@@](C)([C@H]5CC[C@](O)(CC)[C@H](C)O5)O4)O3)[C@H](C)C[C@@H]2C)O1 (stereo not given in full)
[1]
  growth: 22.6%
[2]
  growth: 8.66% (active)
[3]
  growth: 48.8%
[4]
  growth: -0.208% (active)
[5]
  growth: 14%
[6]
  growth: 45.9%
[7]
  growth: 43.9%
[8]
  growth: 6.76% (active)
[9]
  growth: 68.1%
[10]
  growth: -11.9% (active)

## CCCCCC(/C=N\NC(=S)N/N=C/C(=C/c1ccccc1)CCCCC)=C\c1ccccc1
[1]
  growth: 88.7%
[2]
  growth: 19.8%
[3]
  growth: 93.4%
[4]
  growth: 65.6%
[5]
  growth: 74.8%
[6]
  growth: 68%
[7]
  growth: 45.7%
[8]
  growth: 82.4%
[9]
  growth: 98.1%
[10]
  growth: 77.8%

## COc1ccc2c(c1)CC[C@H](O)/C2=C/c1cc(OC)c(OC)c(OC)c1
[1]
  growth: 0.0757% (active)
[2]
  growth: 8.97% (active)
[3]
  growth: 64%
[4]
  growth: 14.5%
[5]
  growth: 15.5%
[6]
  growth: 27.1%
[7]
  growth: 8.44% (active)
[8]
  growth: -5.68% (active)
[9]
  growth: 47.3%
[10]
  growth: 6.27% (active)

## CC1CCc2c(C(=O)Nc3ncc(Cc4cccc([N+](=O)[O-])c4)s3)csc2C1 (stereo not given)
[1]
  growth: 18%
[2]
  growth: 23.8%
[3]
  growth: 51%
[4]
  growth: 23.6%
[5]
  growth: -24.1% (active)
[6]
  growth: 43.9%
[7]
  growth: 14.3%
[8]
  growth: -7.87% (active)
[9]
  growth: 52%
[10]
  growth: 6.98% (active)

## CC1CN(S(=O)(=O)c2oc(-c3ccc(Cl)cc3)nc2C#N)CC(C)O1 (stereo not given)
[1]
  growth: 97.7%
[2]
  growth: 4.49% (active)
[3]
  growth: 46.4%
[4]
  growth: 90.7%
[5]
  growth: 40.3%
[6]
  growth: 111%
[7]
  growth: 97.9%
[8]
  growth: 60.7%
[9]
  growth: 87.3%
[10]
  growth: 67.9%

## COc1cc(C2c3cc(OC(C)=O)c(OC)cc3CC3C(=O)OCC32)ccc1OC(C)=O (stereo not given)
[1]
  growth: 115%
[2]
  growth: 115%
[3]
  growth: 112%
[4]
  growth: 105%
[5]
  growth: 115%
[6]
  growth: 111%
[7]
  growth: 112%
[8]
  growth: 99.4%
[9]
  growth: 103%
[10]
  growth: 106%

## CC1=NC2=Nn3c(c4cnn(-c5ccccc5)c4n/c3=N\N)NN2C(c2ccccc2)=C1
[1]
  growth: 105%
[2]
  growth: 102%
[3]
  growth: 87.9%
[4]
  growth: 88.7%
[5]
  growth: 74%
[6]
  growth: 96.1%
[7]
  growth: 90.7%
[8]
  growth: 94.7%
[9]
  growth: 101%
[10]
  growth: 93.1%

## O=C(/C=C/c1ccccc1)Nc1ncc(Cc2ccccc2Cl)s1
[1]
  growth: 26.9%
[2]
  growth: 12.6%
[3]
  growth: 53.8%
[4]
  growth: 40.3%
[5]
  growth: -7.17% (active)
[6]
  growth: 71.6%
[7]
  growth: -2.76% (active)
[8]
  growth: -16.3% (active)
[9]
  growth: 77.1%
[10]
  growth: 8.18% (active)

## Cc1cc(C)c2c(c1)N(C)c1ncnc(-n3cnc4cc(C)ccc43)c1CC2C (stereo not given)
[1]
  growth: 14.2%
[2]
  growth: 7.57% (active)
[3]
  growth: 45.2%
[4]
  growth: 36.8%
[5]
  growth: -24.8% (active)
[6]
  growth: 40.4%
[7]
  growth: 1.91% (active)
[8]
  growth: 6.25% (active)
[9]
  growth: 45.3%
[10]
  growth: 5.2% (active)

## COCCOc1cc2ncnc(N3CCN(c4cc(S(C)(=O)=O)c(C)cc4Cl)CC3)c2cc1OCCOC
[1]
  growth: 96.8%
[2]
  growth: 88.9%
[3]
  growth: 87%
[4]
  growth: 96%
[5]
  growth: 99.7%
[6]
  growth: 91.8%
[7]
  growth: 90.5%
[8]
  growth: 92%
[9]
  growth: 91.1%
[10]
  growth: 111%

## O=C(N/N=C/c1c(Cl)cccc1Cl)c1cccnc1Nc1cccc(C(F)(F)F)c1
[1]
  growth: 49.3%
[2]
  growth: 73.9%
[3]
  growth: 54.3%
[4]
  growth: 55.9%
[5]
  growth: 68.1%
[6]
  growth: 39.3%
[7]
  growth: 28.8%
[8]
  growth: 34.1%
[9]
  growth: 56%
[10]
  growth: 37.3%
